Test results from the supplement of paper PMC12350171.
Structures can show the parent of a compound that is named as a salt. Values without a mark were called inactive.

Columns and labels:
Conditions in all cases: 20 µM
[1] = system: Salmonella enterica typhimurium; assay: growth AUC normalised to DMSO control (fraction of control); higher = less growth inhibition, active = hit call of the paper
Summary of the method: (§1)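 After two anaerobic passages, pathogens were added at a starting OD578 of 0.01 to pre-reduced mGAM plates holding compound at 20 μM with 1% DMSO; hemin and NAD were supplemented for Haemophilus parainfluenzae. Sealed with breathable membranes, plates were read at OD578 hourly for 24 h, in three biological replicates. The trapezoidal rule, applied up to the exponential-to-stationary transition, gave the growth-curve AUC, which was normalised to DMSO controls on the same plate.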

Shigella flexneri = assay: as above
Summary of the method: as §1

Vibrio cholerae = assay: as above
Summary of the method: as §1

[2] = system: Yersinia pseudotuberculosis; assay: as above
Summary of the method: as §1

P. vulgatus RND KO = assay: growth AUC normalised to DMSO control (median) (fraction of control); higher = less growth inhibition, active = hit call of the paper
Summary of the method: (§2)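 Anaerobic growth was tracked hourly at OD578 for 24 h in 96-well plates of mGAM seeded at OD578 0.01 with each approved-drug library compound at 20 μM and 1% DMSO. Strains had first been passaged twice overnight without oxygen. Three biological replicates were run. The reported median is the area under the curve, calculated by the trapezoidal rule on curves truncated at entry into stationary phase and normalised to vehicle wells on the same plate.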

P. vulgatus WT = assay: as above
Summary of the method: as §2

[3] = system: S. enterica typhimurium WT; assay: as above
Summary of the method: as §2

[4] = system: S. enterica typhimurium tolC KO; assay: as above
Summary of the method: as §2
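For growth AUC normalised to DMSO control (median) in this document: active when median AUC fell below 0.1.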

Row | Structure (SMILES) | growth AUC normalised to DMSO control [1] | growth AUC normalised to DMSO control (Shigella flexneri) | growth AUC normalised to DMSO control (Vibrio cholerae) | growth AUC normalised to DMSO control [2] | growth AUC normalised to DMSO control (P. vulgatus RND KO) | growth AUC normalised to DMSO control (P. vulgatus WT) | growth AUC normalised to DMSO control [3] | growth AUC normalised to DMSO control [4]
1 | NC1CCN(c2c(F)cc3c(=O)c(C(=O)O)cn(C4CC4)c3c2Cl)C1 (configuration not stated) [Clinafloxacin] | 0.00836 (active) | 0.0463 (active) | 0.023 (active) | 0.0284 (active) | 0.0165 (active) | 0.0148 (active) | 0.00822 (active) | 0.00725 (active)
2 | COc1ccc(C(=O)NCc2cccnc2)cc1C(=O)NCc1cccnc1 [Picotamide monohydrate] | 0.989 | 0.968 | 0.992 | 0.984 | 1 | 1.01 | 0.995 | 0.998
3 | CCc1cc(Cl)c(OC)c(C(=O)NC[C@@H]2CCCN2CC)c1O [(S,-) Eticlopride hydrochloride] | 1 | 1.01 | 0.922 | 0.986 | 1.06 | 1.03 | 1 | 0.947
4 | CC(=O)/N=c1/sc(S(N)(=O)=O)nn1C [Methazolamide] | 0.99 | 1.04 | 1.05 | 0.979 | 1.07 | 1.06 | 1.01 | 1.02
5 | CC1(C)O[C@@H]2[C@@H](CO[C@@]3(COS(N)(=O)=O)OC(C)(C)O[C@@H]23)O1 [Topiramate] | 0.985 | 1.02 | 1.02 | 1.01 | 0.961 | 0.967 | 0.996 | 0.992
6 | CN1[C@@H]2CC[C@H]1C[C@@H](OC(c1ccccc1)c1ccccc1)C2 [Benztropine mesylate] | 1 | 1.01 | 1 | 1.01 | 0.944 | 0.904 | 0.998 | 0.195
7 | CC(C)C(=O)c1c(C(C)C)nn2ccccc12 [Ibudilast] | 1.01 | 1.01 | 1.05 | 0.994 | 0.949 | 0.956 | 1 | 0.33
8 | CCOC(=O)Nc1ccc2c(c1)N(C(=O)CCN1CCOCC1)c1ccccc1S2 [Moricizine hydrochloride] | 1.01 | 0.997 | 0.942 | 1.01 | 0.766 | 0.638 | 1.01 | 0.957
9 | O=C1c2c(O)cccc2Cc2cccc(O)c21 [Anthralin] | 1.02 | 0.987 | 1.03 | 1.02 | 0.861 | 0.834 | 0.989 | 0.985
10 | COc1ccc(CC2c3cc(OC)c(OC)cc3CC[N+]2(C)CCC(=O)OCCCCCOC(=O)CC[N+]2(C)CCc3cc(OC)c(OC)cc3C2Cc2ccc(OC)c(OC)c2)cc1OC (configuration not stated) [Atracurium besylate] | 1 | 1.05 | 1.01 | 1 | 1.04 | 1.04 | 0.983 | 1.01
11 | CN1CCCN=C1/C=C/c1cccs1 [Pyrantel tartrate] | 0.999 | 0.995 | 1.01 | 1.01 | 1.01 | 0.982 | 1.01 | 1
12 | CC(=C(CCO)SSCC1CCCO1)N(C=O)Cc1cnc(C)nc1N (stereo in doubt) [Fursultiamine hydrochloride] | 1.01 | 0.965 | 1 | 1.01 | 1.02 | 0.995 | 0.986 | 0.999
13 | CC(=O)OCC(=O)[C@@]1(O)CC[C@H]2[C@@H]3CCC4=CC(=O)CC[C@]4(C)[C@@]3(F)[C@@H](O)C[C@@]21C [Fludrocortisone acetate] | 0.995 | 0.988 | 1 | 1 | 1.02 | 1.04 | 1.02 | 0.981
14 | CC(C)(Oc1ccc(CCNC(=O)c2ccc(Cl)cc2)cc1)C(=O)O [Bezafibrate] | 0.976 | 0.959 | 0.988 | 0.994 | 0.976 | 1 | 0.998 | 0.99
15 | Cc1cccc(Nc2ccccc2C(=O)O)c1C [Mefenamic acid] | 1 | 1.01 | 0.926 | 1 | 0.958 | 0.979 | 0.985 | 1.01
16 | CCCCC(=O)O[C@H]1CC[C@H]2[C@@H]3CCc4cc(O)ccc4[C@H]3CC[C@]12C [Estradiol Valerate] | 1.05 | 1.05 | 1.08 | 1.01 | 1 | 1.07 | 0.998 | 1
17 | CC(C)(C)NCC(O)COc1cccc2c1CCC(=O)N2 (configuration not stated) [Carteolol hydrochloride] | 1 | 0.985 | 0.993 | 1 | 0.945 | 0.968 | 0.998 | 0.991
18 | C[N+]1(CCCCC[N+]2(C)CCCC2)CCCC1 [Pentolinium bitartrate] | 0.991 | 1 | 0.874 | 0.994 | 1 | 0.978 | 0.989 | 0.996
19 | OC(CCN1CCCCC1)(c1ccccc1)c1ccccc1 [Pridinol methanesulfonate salt] | 0.993 | 1.02 | 1.07 | 0.988 | 0.963 | 0.953 | 0.991 | 0.994
20 | C[C@]12CC[C@H]3C(=CCc4cc(O)ccc43)[C@@H]1CCC2=O [Equilin] | 1.01 | 0.993 | 0.99 | 1.01 | 0.993 | 0.991 | 1 | 0.95
21 | CCCCCN(C)CCC(O)(P(=O)(O)O)P(=O)(O)O [Ibandronate sodium] | 0.982 | 0.98 | 0.992 | 1.01 | 0.998 | 1.01 | 0.99 | 1
22 | CCN(CC)C(=O)c1ccc(O)c(OC)c1 [Ethamivan] | 0.981 | 1.03 | 1.03 | 1 | 1.04 | 1.06 | 1.01 | 1.01
23 | CCCCC(CC)CN1CN(CC(CC)CCCC)CC(C)(N)C1 (configuration not stated) [Hexetidine] | 1.04 | 1.05 | 1.02 | 1.04 | 1.02 | 1.03 | 1.02 | 0.88
24 | Cc1cnc(NC(=O)C2=C(O)c3ccccc3S(=O)(=O)N2C)s1 [Meloxicam] | 1.01 | 0.953 | 0.837 (active) | 1 | 0.982 | 0.991 | 0.994 | 0.947
25 | CCN(CC)C(=O)/C(C#N)=C/c1cc(O)c(O)c([N+](=O)[O-])c1 [Entacapone] | 1.02 | 1.04 | 1.07 | 0.998 | 0.987 | 0.996 | 0.997 | 1
26 | N/C(=N\C(=O)c1nc(Cl)c(N)nc1N)NCc1ccccc1 [Benzamil hydrochloride] | 0.972 | 0.986 | 0.99 | 0.998 | 0.996 | 0.991 | 0.998 | 0.984
27 | CN1CCN(CCCN2c3ccccc3Sc3ccc(Cl)cc32)CC1 [Prochlorperazine dimaleate] | 1.01 | 1.02 | 0.947 | 1 | 1.01 | 0.981 | 0.996 | 0.892
28 | CN1CCN(CC(=O)N2c3ccccc3C(=O)Nc3cccnc32)CC1 [Pirenzepine dihydrochloride] | 0.993 | 1 | 0.988 | 1.01 | 1 | 0.98 | 0.999 | 1
29 | CCCCOc1ccc(CC(=O)NO)cc1 [Bufexamac] | 0.996 | 0.974 | 1.01 | 0.956 | 1.01 | 0.991 | 0.997 | 0.967
